Many of the other results were omitted from the sample, so hits are more common in it than they were.
DUX4 txn inh = blocks DUX4-driven transcriptional activation. 293T-iDUX4 ZSCAN4-Gaussia luciferase reporter, 24 h; hits give low values. activity change, negative = inhibition, % (concentration not given with the values). 37,000 tested, 0.8% active. AID 1224904;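 active = mean inhibition of at least 10% in the main channel, exceeding the control channel by a set limit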
Hits are given with their value; n = inactive.

SMILES	DUX4 txn inh
CC(=O)N1CC2(C1)[C@@H](c1ccccc1)[C@@H](CO)N2C(=O)c1ccncc1	n
O=C(Cc1ccncc1)NCC[C@H]1CC[C@H](NS(=O)(=O)c2ccccc2Cl)[C@@H](CO)O1	n
COc1ccc(NC(=O)N2CCCCN3[C@H](CO)[C@@H](c4ccc(C#CCC(C)C)cc4)[C@@H]3C2)cc1	-17
C[C@@H]1CN([C@H](C)CO)C(=O)c2c(c3ccccc3n2C)-c2ccccc2CO[C@@H]1CN(C)S(=O)(=O)CC(F)(F)F	n
CCNC(=O)C[C@@H]1CC[C@H]2[C@@H](COc3ccc(NC(=O)c4ccc(F)c(F)c4)cc3C(=O)N2C)O1	n
OC[C@H]1[C@H](c2ccc(C#CC3(O)CCCC3)cc2)[C@@H]2CN(Cc3cncnc3)CCCCN12	n
CCCNC(=O)N1CC2(C1)CN(Cc1ccccc1)[C@H](CO)c1[nH]c3cc(OC)ccc3c12	n
Cc1ccccc1S(=O)(=O)N1CCCCN2[C@@H](CO)[C@@H](c3ccc(-c4cccnc4)cc3)[C@@H]2C1	n
CN(C)C(=O)c1ccc(-c2ccc(C3[C@@H]4CN(C(=O)Nc5ccc(Cl)cc5)C[C@H]3N4)cc2)cc1 (stereo partly specified)	n
COc1ccc(C#Cc2ccc([C@@H]3[C@H](CO)N4CCCCN(C)C[C@@H]34)cc2)cc1	-24
COCC#Cc1ccc2c(c1)O[C@H](CN(C)S(=O)(=O)c1ccc(OC)cc1)[C@@H](C)CN([C@@H](C)CO)S2(=O)=O	n
C[C@@H]1CN([C@H](C)CO)C(=O)c2cccc(NC(=O)Nc3ccc(F)cc3)c2O[C@@H]1CN(C)CC1CCCCC1	n
CO[C@@H]1CN(C)C(=O)c2ccc(NC(=O)NC3CCCCC3)cc2OC[C@@H](C)N(C(C)=O)C[C@H]1C	n
Cc1cccc(S(=O)(=O)N(C)C[C@H]2OCc3ccccc3-c3c(n(C)c4ccccc34)C(=O)N([C@H](C)CO)C[C@H]2C)c1	-29
COc1ccccc1C#Cc1ccc([C@@H]2[C@H]3CN(CCC(F)(F)F)CCCCN3[C@H]2CO)cc1	-30
COc1cccc(S(=O)(=O)N2CCCCN3[C@H](CO)[C@@H](c4ccc(-c5cccnc5)cc4)[C@H]3C2)c1	n
C[C@H](CO)N1C[C@H](C)[C@@H](CN(C)S(C)(=O)=O)OCc2ccccc2-c2c(n(C)c3ccccc23)C1=O	n
Cc1ccccc1-c1ccc([C@@H]2[C@@H](CO)N3CCCCN(S(C)(=O)=O)C[C@H]23)cc1	n
C[C@@H](NC(=O)[C@H]1[C@H](CO)[C@H]2Cn3c(ccc(C4=CCCC4)c3=O)[C@H]2N1C)c1ccccc1	n
CCNC[C@@H]1[C@@H](c2ccc(-c3ccc(F)cc3)cc2)[C@H](CO)N1S(C)(=O)=O	n
Cc1cccc(-c2ccc([C@@H]3[C@H]4CN(CCC(F)(F)F)CCCCN4[C@H]3CO)cc2)c1	-31
COc1ccc(NC(=O)N2CCCCN3[C@@H](CO)[C@H](c4ccc(C#CCC(C)C)cc4)[C@@H]3C2)cc1	n
O=C(C1CC1)N1CCCCN2[C@H](CO)[C@@H](c3ccc(-c4cccc(F)c4)cc3)[C@@H]2C1	-23
CC(=O)N1[C@@H](CO)[C@H](c2ccccc2)[C@@H]1CN(C(=O)c1ccc(F)cc1)C(C)C	n
C[C@H](CO)N1C[C@H](C)[C@@H](CN(C)C)OCc2ccccc2-c2c(n(C)c3ccccc23)C1=O	n
SMILES	DUX4 txn inh
CN1CCN(C(=O)C[C@@H]2CC[C@H]3[C@H](COc4ccc(NC(=O)c5cccs5)cc4C(=O)N3C)O2)CC1	n
CC(=O)N1CC(=O)N2[C@H](CO)[C@@H](c3ccc(C#Cc4cccnc4)cc3)[C@H]2C1	n
C[C@H]1CN([C@@H](C)CO)C(=O)CCCn2cc(nn2)CO[C@@H]1CN(C)Cc1ccc2c(c1)OCCN2C	n
COc1ccc(CN2CC3(C2)CN(Cc2ccc4c(c2)OCO4)[C@H](CO)c2[nH]c4cc(OC)ccc4c23)cc1	-58
OC[C@H]1[C@@H](c2ccc(C#CC3(O)CCCC3)cc2)[C@H]2CN(Cc3ccncc3)CCCCN21	n
CN1CCCCN2[C@H](C1)[C@@H](c1ccc(C#CC3(O)CCCC3)cc1)[C@@H]2CO	n
CCCC(=O)N1CC2(CCN(C(=O)NC(C)C)CC2)c2c([nH]c3cc(OC)ccc23)[C@H]1CO	n
CCCC#Cc1ccc([C@H]2[C@H](CO)N3CCCCN(CC4CCOCC4)C[C@@H]23)cc1	n
CCN1[C@H](C(=O)OC)[C@@H](CO)[C@@H]2Cn3c(ccc(C4=CCCCC4)c3=O)[C@@H]21	n
CC(=O)Nc1ccc2c(c1)C(=O)N(C)[C@H]1CC[C@H](CC(=O)Nc3ccc4c(c3)CCC4)O[C@@H]1CO2	n
C/C=C/c1ccc([C@@H]2[C@@H](CO)N3CCCCN(C(=O)Nc4cc(F)ccc4F)C[C@@H]23)cc1	-13
CO[C@@H]1CN(C)C(=O)c2cc(NC(=O)Nc3cccc(Cl)c3)ccc2OC[C@@H](C)N(C(=O)Nc2c(C)noc2C)C[C@@H]1C	n
CO[C@H]1CN(C)C(=O)c2cc(NC(C)=O)ccc2OC[C@@H](C)N(C(=O)Cc2ccccn2)C[C@H]1C	n

Compound activity: PubChem, Broad Institute
